# Bioassay records from PubChem.
# TDP1 block: qHTS Assay for Inhibitors of Tyrosyl-DNA Phosphodiesterase (TDP1); Potency, µM (highest dose often 130 µM), for inactives: top-dose activity change, negative = inhibition, usual class: inhibitors; 0.28% of 350,000 active; AID 485290, 2010; Tyrosyl-DNA phosphodiesterase 1 (Homo sapiens), Q9NUW8; recombinant TDP1, AlphaScreen DNA substrate cleavage; further: potency means the concentration at half of the fitted maximal effect; nearly all actives have a fitted effect of over 40% in size
# Target sequence (Q9NUW8 whole entry, looked up): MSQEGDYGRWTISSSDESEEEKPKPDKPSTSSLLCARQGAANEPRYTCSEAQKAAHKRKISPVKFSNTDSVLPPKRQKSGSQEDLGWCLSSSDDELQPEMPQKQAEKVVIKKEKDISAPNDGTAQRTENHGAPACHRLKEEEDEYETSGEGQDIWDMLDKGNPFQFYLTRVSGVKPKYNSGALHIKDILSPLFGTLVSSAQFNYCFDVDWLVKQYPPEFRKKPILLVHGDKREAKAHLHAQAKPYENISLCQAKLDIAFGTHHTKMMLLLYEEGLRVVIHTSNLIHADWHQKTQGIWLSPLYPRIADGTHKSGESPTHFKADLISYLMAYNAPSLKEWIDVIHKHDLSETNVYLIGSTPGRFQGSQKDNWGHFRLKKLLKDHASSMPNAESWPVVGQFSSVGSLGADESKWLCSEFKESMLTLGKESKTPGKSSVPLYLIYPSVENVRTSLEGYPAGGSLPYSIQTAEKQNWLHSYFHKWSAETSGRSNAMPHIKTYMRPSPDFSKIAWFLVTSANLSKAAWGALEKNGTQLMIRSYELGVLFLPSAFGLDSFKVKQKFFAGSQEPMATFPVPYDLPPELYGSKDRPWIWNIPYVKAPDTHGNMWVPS
#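 Here, a 5' biotin and 3' phosphotyrosine-FITC DNA oligonucleotide reports Tdp1 activity: intact substrate bridges AlphaScreen beads, while cleavage leaves a 3' phosphate and drops signal. All incubations at room temperature.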
# TDP1 cell CPT: qHTS for Inhibitors of human tyrosyl-DNA phosphodiesterase 1 (TDP1): qHTS in cells in presence of CPT. chicken DT40 Tdp1-/-;hTDP1 cells + 20 nM CPT, ATP luminescence, 48 h. Potency, µM (doses to about 46.2 µM), for inactives: at the highest dose activity change, negative = growth inhibition, hits mostly inhibitors. 12% of 420,000 active; further: potency means the concentration at half of the fitted maximal effect; nearly all actives have a fitted effect of over 55% in size
#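 Chicken DT40 Tdp1-/- cells stably complemented with human TDP1 were seeded at 400 cells/well in medium containing 20 nM camptothecin, exposed to pin-transferred compounds, and grown at 37 °C for at least 48 hr. Viability was read as ATP luminescence.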
# IL-1B inflam inh: qHTS for Inhibitors of Inflammasome Signaling: IL-1-beta AlphaLISA Primary Screen; activity change, % at 57.5 µM; THP-1 LPS/ATP IL-1B secretion, AlphaLISA, 16 h; stronger effect = lower value; 4.7% of 360,000 active; in the data active means activity change below about -50%; inconclusive means mostly about -30% to -49%
#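 THP-1 cells pretreated 1 hr with compounds (up to 57.5 uM final), then stimulated with LPS (250 ng/mL final) plus ATP (1.25 mM final); secreted IL-1B measured by AlphaLISA after 16 hr, decreased signal indicating inhibition.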
# ELG1 DNA repair: qHTS screen for small molecules that inhibit ELG1-dependent DNA repair in human embryonic kidney (HEK293T) cells expressing luciferase-tagged ELG1. HEK293T ELG1-luciferase reporter, luminescence, 16 h; DNA damage induced by 5-fluorouridine. Potency, µM (highest dose often 46.1 µM), for the others: top-dose activity change, negative = inhibition, hits mostly inhibitors. 2.3% of 330,000 active. AID 504467, 2011; further: potency means the concentration at half of the fitted maximal effect; nearly all actives have a fitted effect of over 55% in size
#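 Quantitative HTS, concentration-response format. 2,000 cells/well co-treated with 5-fluorouridine and compound, 16 hr in 5% CO2 at 37 °C; ONE-Glo luminescence read after 30 min.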
# Giardia killer: Small Molecules that selectively kill Giardia lamblia: qHTS; Giardia lamblia trophozoite viability; activity change, % at 7.66 µM, hits read low; 0.15% of 340,000 active; AID 540267, 2011; in the data active means activity change below about -80%; inconclusive means between about -30% and that limit;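 further: parasites exposed to compound for two days anaerobically before the ATP read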
#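 Each well holds 100 Giardia trophozoites and compound. After two days (48 hrs) at 37 deg C in anaerobic conditions, ATP is quantified by luminescence.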
# TDP1 cell noCPT: qHTS for Inhibitors of human tyrosyl-DNA phosphodiesterase 1 (TDP1): qHTS in cells in absence of CPT | DT40 Tdp1-/- hTDP1 cells, no CPT, ATP luminescence, 48 h | Potency, µM (doses to about 46.2 µM), without a hit: top-dose activity change, negative = growth inhibition, usual class: inhibitors | 15% of 420,000 active | AID 686978, 2013; further: potency means the concentration at half of the fitted maximal effect; nearly all actives have a fitted effect of over 55% in size
#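 DT40 Tdp1-/-;hTDP1 cells, no CPT (DMSO vehicle only), 400 cells/well; compounds pin-transferred; ≥48 hr, 37 °C; CellTiter-Glo 30 min RT dark, luminescence read.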
# The depositor's hits bear a star; u = inconclusive; x = not tested or not shown; [ ] = remark or other dose. Shown are actives, neighbours in structure and some others; about 19% of the full set was active somewhere. Unless noted, the call rests on the fitted dose curve; in most records, active means well fitted curve in the direction sought with a large enough effect; inconclusive means small, poorly fitted or top-dose-only effect, or another doubt; inactive means no such curve, though single readings can be large; an effect the other way counts as inactive or inconclusive. On the % scale 0 is the no-effect control and ±100 the full control effect.
SMILES,TDP1 block,TDP1 cell CPT,IL-1B inflam inh,ELG1 DNA repair,Giardia killer,TDP1 cell noCPT
O=C(c1ccccc1)C(c1ccccc1)c1ccccc1,u,3%,11,27%,1,-25%
COc1ccc(N2CC(NC(=O)Cc3cccs3)CC2=O)cc1OC (centres undefined),-3%,-11%,x,x,x,0%
COc1cccc(-c2c(C#N)c(N)nc3c2c(C)nn3-c2ccccc2)c1O,x,u,-5,u,-14,u
CCc1ccccc1Nc1nc(N)nc(COC(=O)c2c(C)noc2C)n1,0%,u,18,0%,0,-22%
Cc1ccc(OCC(=O)N2CCC(Cc3ccccc3)CC2)c([N+](=O)[O-])n1,2%,u,-17,-1%,u,u
Cc1sc2ncnc(N3CCC(C(=O)NNC(=O)c4ccc(Cl)cc4)CC3)c2c1C,-15%,16µM*,-81*,u,-1,15µM*
CCOC(=O)c1oc2ccccc2c1NC(=O)CCl,0%,10µM*,u,u,6,7.3µM*
O=C(Nc1ccc(Cn2ccnc2)cc1)c1cccc(C(F)(F)F)c1,1%,-24%,-54*,5%,15,-17%
COc1ccc(C2C(=O)N(C3CCC(C)CC3)CC(=O)N2Cc2ccccc2Cl)cc1OC (centres undefined),5%,u,x,x,x,u
C=CCNC(=O)C(=O)Nc1ccc2c(c1)N(S(=O)(=O)c1cccs1)CCC2,-2%,u,11,u,-7,23µM*
CCOc1ccc(C(C)=O)cc1CSc1nnc(-c2cccs2)n1CC1CCCO1 (centres undefined),2%,u,u,-10%,9,18µM*
O=c1[nH]c(Cl)nc2c1ncn2C1OC(CO)C(O)C1O (centres undefined),-8%[56.1 µM],9%,x,x,x,6%
O=C(O)C1CC=CCC1C(=O)Nc1ccccc1Cl (centres undefined),4%,u,10,u,0,23µM*
Cc1c(CC(=O)N2CCN(C(=O)C3COc4ccccc4O3)CC2)c(=O)oc2cc(O)ccc12 (centres undefined),4%,2%,7,0.73µM*,-11,3%
CC(=O)c1ccc(S(=O)(=O)Nc2ccc(C(=O)N(C)CC(=O)Nc3cccc(C)c3C)cc2)cc1,3%,-9%,11,-7%,9,-3%
CC1(C(=O)NCC2CCOCC2)Cc2c(-c3cccc(C(F)(F)F)c3)ccnc2O1 (centres undefined),x,5.2µM*,72,x,x,3.3µM*
CC1(C)CC(C(=O)N2CCOc3ccc(CN4CCC(Oc5cccnc5)CC4)cc3C2)CCO1 (centres undefined),x,u,x,x,x,-23%
CCN(CC)C(=O)Oc1cc(=O)n2c3c(cccc13)CCC2,4%,u,-3,6%,16,3%
Cc1cc(/C=N/O)c(C)n1-c1ccc(Br)cc1,6%,1%,0,21%,u,u
CC1CCCN(S(=O)(=O)c2ccc(NC(=O)Cc3ccc(S(=O)(=O)N4CCOCC4)s3)cc2)C1 (centres undefined),x,u,u,-21%,-10,18µM*
COc1ccc(CCN2C(=O)CC(NNC(=O)c3ccccc3Br)C2=O)cc1OC (centres undefined),3%,-15%,-1,-5%,1,1%
O=C(NCC(=O)N(c1ccccc1F)C(C(=O)NC1CCCC1)c1cccnc1)c1ccco1 (centres undefined),3%[0.0935 µM],10%,26,10%,6,16%
NS(=O)(=O)c1ccc(Nc2ncccc2[N+](=O)[O-])cc1,-1%,-23%,-7,0%,-91*,-26%
O=C(COc1ccccc1Cl)Nc1ccc(OCc2cc(=O)n3ccsc3n2)cc1,1%,3%,x,x,x,9%
Cc1cc(NC(=O)c2cccc(S(=O)(=O)N(C)C)c2)n(-c2ccccn2)n1,5%,15µM*,-9,u,-20,23µM*
SMILES,TDP1 block,TDP1 cell CPT,IL-1B inflam inh,ELG1 DNA repair,Giardia killer,TDP1 cell noCPT
COc1ccccc1-c1nnc(C2CCN(C(=O)c3cccc(Cl)c3)CC2)o1,6%,u,x,x,x,16µM*
CCC(Sc1nc(-c2ccccc2F)nc2c1Cc1c(CO)cnc(C)c1O2)C(=O)Nc1cc(C)ccc1C (centres undefined),-3%,-11%,x,x,x,0%
O=C(NCCCN1CCOCC1)c1ccccc1N1C(=O)[C@@H]2Cc3c([nH]c4ccccc34)C(c3ccc(F)cc3)N2C1=O (some centres undefined),x,9.2µM*,-6,u,14,15µM*
Cc1ccc(OCCC(=O)N(CC(=O)Nc2ccccc2C(F)(F)F)Cc2ccco2)cc1,-12%[0.505 µM],u,-27,u,15,u
CC1=C(C(N)=O)C(c2cccc(F)c2)n2nc(SCc3ccccc3)nc2N1 (centres undefined),-5%,8%,x,x,x,6%
COc1ccc(S(=O)(=O)N(C)c2nc3ccccc3n3c(CC(C)C)nnc23)cc1,2%,26µM*,21,-19%,7,21µM*
CCOCCCn1c(=NC(=O)c2ccco2)c(C(=O)OCC)cc2c(=O)n3cccc(C)c3nc21,6%,16µM*,-20,u,27,12µM*
O=C(Nc1ccc(F)cc1)C1CCCN(c2ncnc3c2nc2n3CCCCC2)C1 (centres undefined),-6%,13µM*,x,x,x,12µM*
O=C(Nc1ccc2c(c1)OCO2)c1cc(C2CCCCN2C(=O)c2ccc3ccccc3c2)on1 (centres undefined),x,18µM*,-26,x,x,15µM*
Cc1n[nH]c(=O)n(N=Cc2c[nH]c3ccccc23)c1=O,x,7%,-9,x,x,-6%
Clc1ccc(Sc2cc(Cl)c(Cl)cc2Cl)cc1,12%,x,x,x,x,x
NCCOc1ccc(C2CCCCC2)cc1,5%,13µM*,-186*,u,11,u
